Data on five compounds can be found in the supplement of paper PMC6992640.

For this assay, the system named is UCD52 (cells of a triple-negative basal-like breast cancer xenograft). The assay can be described thus: cell viability of combination (% of vehicle); higher = less cytotoxic. To be noted: 1 µM; 72 h; partner dose: 10 nM. The procedure:
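PDX cells were treated for 72 h with each drug at 1 µM plus afatinib (10 nM; 1 µM for WHIM30). Luciferase viability is expressed as percent of vehicle.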
Take `CCCCCCCCCCCCCCCC[N+](C)(C)C.[Br-]` [Cetrimonium Bromide (CTAB)] + CN(C)C/C=C/C(=O)Nc1cc2c(Nc3ccc(F)c(Cl)c3)ncnc2cc1O[C@H]1CCOC1 [Afatinib]: the “cell viability of combination” value was 66.1.

On to `CCCCCCCCCCCC[N+](C)(C)CCOc1ccccc1.[Br-]` [Domiphen Bromide] + CN(C)C/C=C/C(=O)Nc1cc2c(Nc3ccc(F)c(Cl)c3)ncnc2cc1O[C@H]1CCOC1 [Afatinib], for which the “cell viability of combination” value was found to be 65.3. On to `CCCCCCCCCCCCCCCC[n+]1ccccc1.[Cl-]` [Cetylpyridinium Chloride] + CN(C)C/C=C/C(=O)Nc1cc2c(Nc3ccc(F)c(Cl)c3)ncnc2cc1O[C@H]1CCOC1 [Afatinib], for which the “cell viability of combination” value amounted to 55.3.

On to `Cc1cc(C(C#N)c2ccc(Cl)cc2)c(Cl)cc1NC(=O)c1cc(I)cc(I)c1O` (stereo not given) [Closantel] + CN(C)C/C=C/C(=O)Nc1cc2c(Nc3ccc(F)c(Cl)c3)ncnc2cc1O[C@H]1CCOC1 [Afatinib], for which the “cell viability of combination” value came out at 75.8. As to `Cc1cc(C(C#N)c2ccc(Cl)cc2)c(Cl)cc1NC(=O)c1cc(I)cc(I)c1[O-].[Na+]` (stereo not given) [Closantel Sodium] + CN(C)C/C=C/C(=O)Nc1cc2c(Nc3ccc(F)c(Cl)c3)ncnc2cc1O[C@H]1CCOC1 [Afatinib], the “cell viability of combination” value was 72.7.
